Measurements published in PMC5540273 (PLoS ONE, 2017).

These compounds were tested on CDK4. Settings: concentration: 1 μM, replicates: in singlicate; n = 1.
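Further: KINOMEscan kinase panel screen.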

Structure (SMILES)	%Inh
CN(C)c1ncnc2nc[nH]c12 [SKF-31736]	25%
O=C(O)C(F)(F)F.O=c1[nH]ccc2nc(N[C@@H]3CCNC3)nc(Nc3ccc4c(c3)S(=O)(=O)CC4)c12 [GSK2181306]	50%
Cc1ccc(NC(=O)c2ccc(Cl)c(Cl)c2)cc1-c1ccc(C(=O)Nc2ccncc2)cc1 [GSK1398460]	0%

What follows are compounds tested on CDK5. Settings: concentration: 1 μM, replicates: in singlicate; n = 1.

Structure (SMILES)	%Inh
N#CC1(c2cccc(C(=O)Nc3cccc(Oc4ccc5nc(NC(=O)C6CC6)sc5n4)c3)c2)CC1	0%
Cc1ccc(C)c(NC(=O)Nc2ccc(C)c(-c3ccc(C(=O)Nc4ccncc4)cc3)c2)c1 [GSK1398473]	2%
O=C(Nc1n[nH]c2nc(-c3ccccc3O)ccc12)C1CC1 [SB-711880]	0%
CCn1c(-c2nonc2N)nc2c(-c3ccccc3)ncc(OCCCN)c21.O=C(O)C(F)(F)F.O=C(O)C(F)(F)F [GSK260205]	0%
Cl.Cl.NC(CNC(=O)c1cc(Br)c(-c2ccnc3[nH]ccc23)s1)c1ccccc1 (stereo not drawn) [GSK1322949]	0%
CCOc1nccc(-c2c(-c3ccc(F)cc3)ncn2C2CCNCC2)n1 [SB-249175]	12%
COc1cccc2c(-c3ccncc3)c(-c3ccc(F)cc3)nn12 [GW468513]	0%
CC(C)c1nc(-c2cccc(NS(=O)(=O)c3c(F)cccc3F)c2)c(-c2ccnc(Nc3ccc(N4CCOCC4)nc3)n2)s1.Cl [GSK1723980]	98.9%
O=C(Nc1n[nH]c2cc(-c3cccs3)ccc12)C1CC1 [SB-731284]	0%
